Assay [1] concerns Klebsiella pneumoniae. The following applies: Concentration 32 ug.mL-1; ASSAY_TEST Inhibition of Bacterial Growth; detection method Absorption (OD600); MEDIA CAMHB; plate type 384well; NBS; CORNING #3640; time 18 hr.
Assay [2] relates to Candida albicans. The following applies: 32 ug/mL.
Assay [3] concerns Cryptococcus neoformans. The settings on record: Concentration 32 ug.mL-1; ASSAY_TEST Inhibition of Fungal Growth; detection method Resazurin; Absorption (OD600-OD570); plate type 384well; NBS; CORNING #3640.

This is an account of results in ChEMBL document CHEMBL4513136, “CO-ADD screening of CSIC (Spain) compounds”.

Results with a measured potency or affinity are listed apart.

For `COc1ccc(OC)c(CC(=O)Nc2ccc(OC)cc2OC)c1`, the Inhibition was 9.85% in assay [1], 16.6% in assay [2] and -87.08% in assay [3].
As to `O=C(OCc1ccccc1)N1C(=O)C(c2ccccc2NC(=O)C(F)(F)F)=C(O)C1Cc1ccccc1` (stereo not drawn), the results for the Inhibition in assay [1], in assay [2] and in assay [3] were 7.86%, 0.9% and -95.18%, respectively.
The matching figures for `COC(=O)c1c(C(Cc2ccccc2)NC(=O)OCc2ccccc2)[nH]c2ccccc12` (stereo not drawn): 2.35%, 0.58% and -63.52%.
The matching figures for `Oc1ccc(-n2cc(-c3cc(O)ccc3O)nn2)cc1`: 10.3%, 1.72% and -19.32%.
Turning to `O=C(Cc1cc(O)ccc1O)Nc1ccc(O)cc1O`, the Inhibition in assay [1] was 6.35%; in assay [2], 4.45%; in assay [3], -73.31%.
Turning to `Oc1ccc(O)c(-c2cn(-c3ccc(O)c(O)c3)nn2)c1`, the Inhibition in assay [1] was -0.99%; in assay [2], 3.17%; in assay [3], -118.29%.
The matching figures for `O=C(/C=C/c1c[nH]c2ccc(O)cc12)c1cc(O)ccc1O`: 6.02%, 4.1% and -105.31%.
Taken in the same sequence, the figures for `COc1ccc(OC)c(C(=O)CCc2ccc(O)cc2)c1` were 3.34%, 1.55% and -66.83%.
Taken in the same sequence, the figures for `COc1ccc(NC(=O)Cc2cc(OC)ccc2OC)cc1` were 9.76%, 1.24% and -67.4%.
For `O=C(Nc1ccc(O)cc1O)Nc1cc(O)ccc1O`, the Inhibition in assay [1] is 9.23%; in assay [2], -2.25%; in assay [3], 15.83%.
In the case of `COc1ccccc1/C=C/C(=O)c1cc(OC)c(OC)cc1OC`, the Inhibition was 12.89% in assay [1], 3.46% in assay [2] and -68.54% in assay [3].
For the compound `O=C(Cc1cc(O)ccc1O)Nc1cc(O)ccc1O`, the Inhibition in assay [1] was 9.18%; in assay [2], 0.34%; in assay [3] it was -2.68%.
Taken in the same sequence, the figures for `O=C(/C=C/c1ccccc1O)c1cc(O)c(O)cc1O` were 21.23%, 6.47% and -81.74%.
Taken in the same sequence, the figures for `COc1ccc(OC)c(CC(=O)Nc2cc(OC)ccc2OC)c1` were 5.13%, 6.79% and -78.53%.
The matching figures for `COC(=O)C1(Cc2ccc(OCc3c(Cl)cccc3Cl)cc2)C(C)C(=O)N1Cc1ccc(OC)cc1` (stereo not drawn): 5.7%, 7.8% and -62.93%.
For the compound `CC1C(=O)N(Cc2ccc(OCCN3CCOCC3)cc2)C1(Cc1ccccc1)C(=O)O` (stereo not drawn), the Inhibition in assay [1] was 2.32%; in assay [2], 1.79%; in assay [3], -59.46%.
The matching figures for `O=C(CCc1ccc(O)cc1O)c1cc(O)ccc1O`: 10.96%, 3.81% and -52.63%.
With `COc1ccc(C(=O)/C=C/c2ccc(OC)cc2OC)cc1`, the Inhibition in assay [1] is -4.58%; in assay [2], 9.33%; in assay [3], -93.49%.
In the case of `COc1ccc(OC)c(-c2cn(-c3ccc(OC)c(OC)c3)nn2)c1`, the Inhibition was -16.63% in assay [1], 10.9% in assay [2] and -110.55% in assay [3].
The matching figures for `COc1ccc(OC)c(C(=O)/C=C/c2ccc(O)cc2)c1`: -6.02%, 2.83% and -65.46%.
Take `O=C(Cc1cc(O)ccc1O)Nc1ccc(O)cc1`: the Inhibition in assay [1] was 12.9%; in assay [2], 2.83%; in assay [3], -32.05%.
With `COc1ccc(OC)c(C(=O)/C=C/c2c[nH]c3ccc(OC)cc23)c1`, the Inhibition in assay [1] is 2.62%; in assay [2] it was 3.54%; in assay [3], -74.27%.
For the compound `COc1ccc(OC)c(C(=O)/C=C/c2ccccc2O)c1`, the figures for the Inhibition in assay [1], in assay [2] and in assay [3] were -4.68%, 16.8% and -71.16%, respectively.
Taken in the same sequence, the figures for `COc1ccc(OC)c(C(=O)CCc2ccccc2O)c1` were 4.74%, 4.16% and -73.15%.
The matching figures for `COc1ccc(CN2C(=O)C(C)C2(Cc2cn(C(=O)OC(C)(C)C)c3ccccc23)C(=O)OC(C)(C)C)cc1` (stereo not drawn): 15.95%, 7.68% and -81.49%.
Taken in the same sequence, the figures for `COc1ccc(OC)c(NC(=O)Nc2ccc(OC)cc2OC)c1` were 6.68%, -0.5% and -79.12%.
